# GDH-TPI counter-1 = GDH-TPI coupled enzyme inhibition counter-screen. inhibition, % at 4.8 µM. GDH-TPI coupled enzyme counterscreen, NADH absorbance. hit rate 1.2% among 360,000; in the data active = inhibition above about 30%
# Mtb FBA inh = inhibitors of M. tuberculosis fructose-bisphosphate aldolase | AID 588726 | inhibition, % at 1 µM | hit rate 2.3% among 360,000 | purified M. tuberculosis FBA, fluorescence read-out | P9WQA3
# Target sequence (P9WQA3 whole entry, looked up): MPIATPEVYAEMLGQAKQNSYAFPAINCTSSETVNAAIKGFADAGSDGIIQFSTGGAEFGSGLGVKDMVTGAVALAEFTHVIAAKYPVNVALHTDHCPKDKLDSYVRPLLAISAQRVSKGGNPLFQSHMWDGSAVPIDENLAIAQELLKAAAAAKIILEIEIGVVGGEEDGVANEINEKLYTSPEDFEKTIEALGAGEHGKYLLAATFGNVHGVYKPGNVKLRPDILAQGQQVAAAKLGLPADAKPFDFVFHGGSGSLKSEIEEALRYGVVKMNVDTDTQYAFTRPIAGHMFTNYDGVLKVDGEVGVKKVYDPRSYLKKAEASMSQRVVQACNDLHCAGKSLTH
# Vc quorum ag = inducers of Vibrio cholerae quorum light production without autoinducers; V. cholerae BH1578 lux reporter, luminescence, 6 h; activation, % at 18.7 µM; hit rate 0.16% among 350,000; in the data active = activation mostly above about 9.7%, no sharp cut-off
# PrPC surface inh = reduces human prion protein on the cell surface; hit rate 0.43% among 370,000; P04156; cell surface PrPC, TR-FRET read-out; inhibition, % at 13.8 µM; in the data active = inhibition above about 24%
# SARS 3CLpro inh = SARS-CoV 3CLpro protease inhibition; P0C6X7; recombinant SARS-CoV 3CLpro, quenched FRET peptide cleavage; inhibition, % at 6 µM; hit rate 0.14% among 290,000; in the data active = inhibition above about 12%
# Mtb FBA inh conf = confirmation of M. tuberculosis fructose-bisphosphate aldolase inhibitors. shares compounds with Mtb FBA inh. purified M. tuberculosis FBA, fluorescence read-out. inhibition, % at 1 µM. hit rate 78% among 5,600
# GDH-TPI counter-2 = counter-screen for M. tuberculosis FBA inhibitors: GDH-TPI coupled enzyme inhibition; shares compounds with Mtb FBA inh; GDH-TPI coupled enzyme counterscreen, fluorescence; inhibition, % at 1 µM; hit rate 81% among 5,600; in the data active = inhibition above about 10%
# A number is an active result; n = inactive; x = no result shown; + = active, no number. A selection: hits, their analogues and other compounds. The true share with any hit is near 3.9%. Cut-off read from the data, not from the text of the source, unless noted: active = inhibition above about 27%; inactive = the rest.
SMILES,GDH-TPI counter-1,Mtb FBA inh,Vc quorum ag,PrPC surface inh,SARS 3CLpro inh,Mtb FBA inh conf,GDH-TPI counter-2
CCN(CC)S(=O)(=O)c1ccc(N2CCCC2)c(NC(=O)c2ccc(N3CCCC3=O)cc2)c1,n,n,n,n,x,x,x
O=C(NC1CCCCC1)c1cc(S(=O)(=O)N2CCCC2)ccc1Cl,n,104.2,n,n,n,76.9,57.8
O=C1N2CCc3ccccc3C2CS(=O)(=O)N1CCc1ccccc1 (stereo unspecified),x,x,x,n,x,x,x
CCCCNC(=O)c1cc2cc(CC)ccc2[nH]1,n,31,n,n,n,79,65
COC(=O)CCCn1cc(CN2CC(N3CCCC3)CS2(=O)=O)nn1 (stereo unspecified),x,x,x,n,x,x,x
S=C(Nc1ccc(-c2nc3ccccc3[nH]2)cc1)Nc1cccnc1,n,89,n,n,n,64,60
Cc1ccc(-c2nc3ccc(C)cn3c2Cc2cccc(F)c2)cc1,x,x,x,n,x,x,x
Cc1cccc(C)c1C(O)c1ncc(-c2ccc(F)cc2)[nH]1 (stereo unspecified),n,n,n,x,x,x,x
CCN(CC)CCCNC(=O)c1oc2ccc3c(c2c1C)C(O)CC(C)(C)O3 (stereo unspecified),n,44,n,n,n,55,43
C(=C\c1ccco1)/c1nc2ccccc2[nH]1,n,n,n,n,n,x,x
NS(=O)(=O)c1ccccc1NC(=S)Nc1ccccc1S(N)(=O)=O,n,62,n,n,n,+,167
C=CCNC(=O)/C(C#N)=C/c1c(N2CCN(c3cccc(Cl)c3)CC2)nc2c(C)cccn2c1=O,n,62,n,n,n,199,172
Cc1cc(NC(=O)c2cc(F)c(F)cc2Cl)no1,n,n,n,n,n,x,x
Cc1cc(SCC(=O)N(C)CC(=O)Nc2ccc(F)cc2)nc2ccccc12,n,n,n,n,n,x,x
c1ccc2c(NCCc3c[nH]c4ccccc34)c3ccccc3nc2c1,n,39.3,n,n,n,116.3,94.8
CC1Cc2c([nH]c3ccccc23)C(=O)N1 (stereo unspecified),n,32.2,n,n,n,+,148.2
COc1ccc(CCN(C)C(=O)c2cc(=O)c3ccccc3o2)cc1OC,n,50,n,n,n,n,n
Cc1c(OCc2ccc(C(=O)O)o2)ccc2c3c(c(=O)oc12)CCC3,n,71.9,n,n,n,27.7,24.7
O=C1NC(=O)c2cc(NC(=O)C3CCCCC3)ccc21,n,44,n,n,n,132,88
C#CCOc1ccc(C2C3=C(CC(C)(C)CC3=O)N(CC(=O)O)C3=C2C(=O)CC(C)(C)C3)cc1,n,92,n,n,n,n,n
NC(Cc1ccc(C(F)(F)F)cc1)c1csc(NC(=O)Nc2ccccc2)n1 (stereo unspecified),n,n,n,n,x,x,x
O=C(COC(=O)c1ccccc1NCCO)NCCc1ccccc1,n,77,n,n,x,47,38
C(=C\c1nc2ccccc2[nH]1)/c1ccccc1,36.5,32.1,n,n,n,+,+
CCc1[nH]nc(C(=O)N2CCCC(N3CCN(c4ccccc4C)CC3)C2)c1C (stereo unspecified),n,n,n,n,n,x,x
COc1ccc(CCNc2c3ccccc3nc3ccccc23)cc1OC,n,54.7,n,n,n,+,+
SMILES,GDH-TPI counter-1,Mtb FBA inh,Vc quorum ag,PrPC surface inh,SARS 3CLpro inh,Mtb FBA inh conf,GDH-TPI counter-2
O=C(Nc1cccc2ccccc12)N1CC=C(c2ccccc2)CC1,n,33,n,n,n,55,68
COc1cc(C2c3cc4c(cc3OC(C)(N3CCCC3)C2C)OCO4)cc(OC)c1OC (stereo unspecified),n,n,n,n,x,x,x
COc1ccc(C2C3=C(CCCC3=O)Nc3c(-c4ccccc4)c(C)nn32)cc1 (stereo unspecified),45.2,97.0,n,x,n,168.6,135.2
CCN(CC)c1ccc(C(=O)N/N=C(\C)c2cccnc2)cc1,n,n,n,n,n,x,x
O=c1[nH]c2cc3c(cc2cc1CN(Cc1ccccc1)Cc1nnnn1Cc1ccco1)OCCO3,n,n,n,n,n,x,x
COc1cc(OC)c(C(=O)NCC2CCCO2)cc1OC (stereo unspecified),n,n,n,n,n,x,x
CC(C)C(=O)Nc1ccc2c(c1)C(=O)NC2=O,n,46,n,n,n,n,13
Cc1ccc(-n2c(SCC(=O)N3CC(=O)Nc4ccccc43)nc3ccccc3c2=O)cc1,n,n,n,n,n,x,x
CC1CCN(CCC(=O)Nc2ccc(F)c(F)c2)CC1,n,n,n,n,n,x,x
CC1CCN(C(=O)COC(=O)c2ccccc2NCCO)CC1,n,92,n,n,x,131,112
CCc1cc(=O)oc2cc(C)cc(OC(C)C(=O)NCc3cccnc3)c12 (stereo unspecified),n,105,n,n,n,+,154
CC(=O)c1cccc(S(=O)(=O)N(Cc2cc3cc4c(cc3[nH]c2=O)OCCO4)CC2CCCO2)c1 (stereo unspecified),n,n,n,n,n,x,x
COc1ccc(C(=O)NCCN2CCCC2)cc1[N+](=O)[O-],n,n,n,n,n,x,x
N#Cc1nc(-c2ccccc2)oc1NCCN1CCCCC1,n,81,n,n,n,67,68
CCOC(=O)c1cn2nc(Oc3ccc(C(=O)OC)cc3)ccc2n1,n,100,n,n,n,+,+
O=C(O)c1nn(CCOc2cccc(Br)c2)c(=O)c2ccccc12,n,n,n,n,n,x,x
COCCCNC(=S)Nc1ccc(CC(=O)O)cc1,n,n,n,n,n,x,x
COc1ccc(/C=N/c2oc(-c3ccccc3)cc2C#N)cc1OC,n,48,n,n,n,28,25
CC(=O)O[C@H](COc1c2ccoc2cc2oc(=O)ccc12)C(C)(C)O,n,45,n,n,x,n,n
CCCCNc1c(-c2ccc(OC)c(SC(C)CC)c2)nc2cc(C)ccn12 (stereo unspecified),n,31,n,n,x,93,91
CCOc1ccc(-c2nnc(-c3ccc(OC)cc3)o2)cc1,n,n,n,n,n,x,x
COC(=O)c1cc(NC(=O)CN(C)Cc2ccccc2)cc(C(=O)OC)c1,n,35,n,n,n,n,22
CC(C)(O)[C@H](O)COc1c2ccoc2cc2oc(=O)ccc12,n,n,n,n,n,x,x
Cc1cc(=O)oc2cc(OC(C)C(=O)O)c(Cl)cc12 (stereo unspecified),n,31.5,n,n,n,n,n
O=C(CSc1nc2c([nH]c3ccccc32)c(=O)n1-c1ccccc1F)NCC1CCCO1 (stereo unspecified),n,36,n,n,n,89,53
COc1cc(-c2nc(-c3ccc4c(c3)-c3ccccc3S4(=O)=O)c(-c3ccccc3)[nH]2)cc(OC)c1O,n,n,n,n,n,x,x
Cc1ccc(S(=O)(=O)c2c(N)n(Cc3ccco3)c3nc4ccccc4nc23)cc1,31,82,n,n,n,39,30
CCOC(=O)c1cnc2c(-c3ccc(F)cc3)cnn2c1C(F)(F)F,n,73.5,n,x,n,n,n
CCc1ccc2[nH]c3nc(C)cc(C)c3c(=O)c2c1,n,75.1,n,n,n,74.7,58.8
CCc1nc2ccc(C(=O)NCc3ccccc3OC)cn2c1N(C)Cc1ccc(N(C)C)cc1,n,n,n,n,x,x,x

# Screening results from PubChem BioAssay.
